Mtb FBA inh: Mtb FBA enzyme inhibitors, primary screen, biochemical, fluorescence, strain H37Rv; purified M. tuberculosis FBA, fluorescence read-out; hit rate 2.3% among 360,000; Fructose-bisphosphate aldolase (Mycobacterium tuberculosis (strain ATCC 25618 / H37Rv)), …; inhibition, % at 1 µM; in the data active = inhibition above about 27%;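 note: 0% = vehicle and 100% = reference inhibitor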
CCHFV vOTU inh: CCHFV vOTU protease inhibitors, primary screen, biochemical, Pep-AMC substrate, fluorescence; Crimean-Congo hemorrhagic fever virus L polyprotein viral ovarian tumor (vOTU) protease …; inhibition, % at 11.5 µM; hit rate 0.55% among 370,000; AID 651958, 2012; note: 0% = vehicle wells with enzyme and 100% = no enzyme wells
GDH-TPI counter: GDH-TPI coupling enzyme inhibitors, primary screen, artefact control for M. tuberculosis FBA inhibitor project, biochemical, absorbance, full deck | GDH-TPI coupled enzyme counterscreen, NADH absorbance | AID 588335, 2011 | inhibition, % at 4.8 µM | hit rate 1.2% among 360,000;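 note: 0% = DMSO wells and 100% = wells lacking the enzyme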
SARS 3CLpro inh: SARS-CoV 3CLpro protease inhibitors, primary screen, biochemical, quenched FRET; inhibition, % at 6 µM; hit rate 0.14% among 290,000; AID 1706, 2009; recombinant SARS-CoV 3CLpro, quenched FRET peptide cleavage; Replicase polyprotein 1ab (Severe acute respiratory syndrome coronavirus), P0C6X7; in the data active = inhibition above about 12%
RecA intein inh: Mtb RecA intein splicing inhibitors, primary screen, biochemical, fluorescence, HTS | Protein RecA (Mycobacterium tuberculosis (strain ATCC 25618 / H37Rv)), P9WHJ3 | cell-free RecA intein splicing | inhibition, % (no concentration beside the values) | hit rate 0.75% among 290,000; in the data active = inhibition above about 30%;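 note: 0% = vehicle wells and 100% = reference inhibitor control wells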
Target sequence (P9WHJ3 whole entry, looked up): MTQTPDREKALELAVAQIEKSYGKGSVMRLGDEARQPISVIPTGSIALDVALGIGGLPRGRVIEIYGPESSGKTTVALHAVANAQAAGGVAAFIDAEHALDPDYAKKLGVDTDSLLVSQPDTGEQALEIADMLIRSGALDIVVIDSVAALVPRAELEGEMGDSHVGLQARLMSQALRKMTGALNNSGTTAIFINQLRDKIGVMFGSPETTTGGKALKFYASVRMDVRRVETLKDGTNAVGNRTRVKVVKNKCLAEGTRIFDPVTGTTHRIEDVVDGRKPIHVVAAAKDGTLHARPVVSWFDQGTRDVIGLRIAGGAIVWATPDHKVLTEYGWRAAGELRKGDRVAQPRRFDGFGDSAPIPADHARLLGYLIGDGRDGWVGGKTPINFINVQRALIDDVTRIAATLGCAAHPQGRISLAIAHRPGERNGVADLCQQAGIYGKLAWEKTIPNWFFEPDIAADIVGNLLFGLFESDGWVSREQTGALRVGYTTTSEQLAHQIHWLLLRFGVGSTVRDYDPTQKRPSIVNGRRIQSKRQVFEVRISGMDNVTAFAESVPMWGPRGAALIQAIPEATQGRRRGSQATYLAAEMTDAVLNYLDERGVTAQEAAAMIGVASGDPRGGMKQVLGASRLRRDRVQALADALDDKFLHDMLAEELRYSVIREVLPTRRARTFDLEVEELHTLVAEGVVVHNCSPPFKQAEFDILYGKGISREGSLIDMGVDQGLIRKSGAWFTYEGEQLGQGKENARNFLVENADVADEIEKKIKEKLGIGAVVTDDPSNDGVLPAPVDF
VHR inh abs: VHR1 phosphatase inhibitors, primary screen, biochemical, absorbance, uHTS; inhibition, % at 13.3 µM; hit rate 0.52% among 290,000; recombinant VHR phosphatase, pNPP absorbance; in the data active = inhibition above about 50%
GFP chromo cs: counter-screen: blocks GFP chromophore formation, dose response, counter-screen, biochemical, fluorescence, homogeneous; shares compounds with RecA intein inh; cell-free GFP chromophore formation; EC50, µM; hit rate 83% among 2,100; call rule not given here
The depositor's hits bear a star. Compounds with a hit are over-represented: about 4.7% of the library has one in this group of screens. Cut-off read from the data, not from the text of the source, unless noted: active = inhibition above about 30%; inactive = the rest.

What do the screens show for `CC(C)(C)OC(=O)N1CCC2CCN(CCc3ccccc3)CC21` (stereo unspecified)?
CCHFV vOTU inh: 7.6

What do the screens show for `CC(=O)CC[C@H]1CC[C@]2(CCCN(C(=O)c3ccccc3)C2)O1`?
CCHFV vOTU inh: 4.4

What do the screens show for `CCCCc1ccc(NC(=O)C(=O)NCCN2CCN(C(=O)c3ccc([N+](=O)[O-])cc3)CC2)cc1`?
Mtb FBA inh: 0.5; CCHFV vOTU inh: 1.7; GDH-TPI counter: 1.5; SARS 3CLpro inh: -6.3; RecA intein inh: -0.5; VHR inh abs: 12.5

What do the screens show for `Cc1ccc2[nH]c(=O)c3cc(C(=O)NCCC(C)C)sc3c2c1`?
Mtb FBA inh: 15.1; CCHFV vOTU inh: 3.8; GDH-TPI counter: -3.3; SARS 3CLpro inh: 1.8; RecA intein inh: -3.8; VHR inh abs: -2.0

Results for O=C(CCNC(=O)c1ccccc1Cl)NCCC1=CCCCC1 ?
Mtb FBA inh: -1.1; CCHFV vOTU inh: -7.7; GDH-TPI counter: -7.9; RecA intein inh: -1.1

How did CC(=O)n1cc(N(C(=O)CCl)c2ccccc2)c2ccccc21 do in these assays?
Mtb FBA inh: 1.6; CCHFV vOTU inh: 9.2; GDH-TPI counter: 0.8; SARS 3CLpro inh: 5.5; RecA intein inh: 85.5*; VHR inh abs: 17.2; GFP chromo cs: 4.41*

Results for COC(=O)N/N=C/c1ccccc1OCc1ccccc1 ?
Mtb FBA inh: 0.6; CCHFV vOTU inh: -6.4; GDH-TPI counter: 4.6; SARS 3CLpro inh: 3.9; RecA intein inh: -1.3; VHR inh abs: 2.6

How did Cc1onc(-c2c(F)cccc2Cl)c1C(=O)N1CCCC1 do in these assays?
Mtb FBA inh: -1.3; CCHFV vOTU inh: -1.3; GDH-TPI counter: -0.7

Results for S=C1SCN(Cc2ccccc2)CN1Cc1ccco1 ?
Mtb FBA inh: 3.2; CCHFV vOTU inh: 2.4; GDH-TPI counter: 6.2

How did CC1(C)CC(=O)c2cnc(NC(=O)Cc3ccc(Cl)cc3)nc2C1 do in these assays?
Mtb FBA inh: 0.5; CCHFV vOTU inh: 0.4; GDH-TPI counter: 5.1; SARS 3CLpro inh: -0.5; RecA intein inh: -11.7; VHR inh abs: 17.0

What do the screens show for `ONc1cccnc1-n1nc(C(F)(F)F)cc1C(F)(F)F`?
SARS 3CLpro inh: 2.9; RecA intein inh: 82.4*; VHR inh abs: 10.6; GFP chromo cs: >38

Results for Cc1c([N+](=O)[O-])cnc(Sc2ccccc2)c1[N+](=O)[O-] ?
Mtb FBA inh: -2.8; CCHFV vOTU inh: 20.0; GDH-TPI counter: -1.5; RecA intein inh: 85.3*; GFP chromo cs: 0.18*

What do the screens show for `COC1C(O)CCC2(CO2)C1C1(C)OC1CC=C(C)C` (stereo unspecified)?
CCHFV vOTU inh: -6.3

What do the screens show for `O=C1CC(CC(=O)N/N=C/c2ccccc2[N+](=O)[O-])=NN1`?
Mtb FBA inh: -3.9; CCHFV vOTU inh: 7.3; GDH-TPI counter: 8.0; SARS 3CLpro inh: -1.9; RecA intein inh: 90.1*; VHR inh abs: -14.2; GFP chromo cs: 7.29*

Results for Oc1ccc(/C=N/NC(=S)NCc2ccco2)cc1 ?
Mtb FBA inh: 0.8; CCHFV vOTU inh: -4.1; GDH-TPI counter: 14.3; SARS 3CLpro inh: -4.6; RecA intein inh: 1.7; VHR inh abs: 21.4

How did CCc1ccccc1NC(=O)C1=CC(c2ccc(OC)c(OC)c2)=NS(=O)(=O)N1C do in these assays?
Mtb FBA inh: 2.7; CCHFV vOTU inh: 7.6; GDH-TPI counter: 10.0; SARS 3CLpro inh: -1.6; RecA intein inh: -2.9; VHR inh abs: 1.6

Results for COc1cc(/C=C/C(=O)OCC(=O)Nc2ccccc2Sc2ccc(Cl)cc2)ccc1O ?
Mtb FBA inh: 1.3; CCHFV vOTU inh: -5.9; GDH-TPI counter: 5.2; SARS 3CLpro inh: -0.2; RecA intein inh: 35.5*; VHR inh abs: -1.5; GFP chromo cs: >38

How did C#CCN1C(=O)[C@]2(OC[C@@H]3Cc4ccccc4[C@@H]3C=C2C)c2ccccc21 do in these assays?
CCHFV vOTU inh: 0.2

How did CC1=NN(Cc2ccccc2)C(=O)C1C(c1ccccc1)C(C#N)C#N (stereo unspecified) do in these assays?
Mtb FBA inh: 2.3; CCHFV vOTU inh: 2.5; GDH-TPI counter: 9.6; SARS 3CLpro inh: 3.2; RecA intein inh: 87.5*; VHR inh abs: 10.6; GFP chromo cs: 8.7*

What do the screens show for `Cc1c(-c2ccccc2)nnn1-c1ccc(F)c(Cl)c1`?
CCHFV vOTU inh: 3.0

How did Nc1nn2c(-c3ccccc3)cc(=O)[nH]c2c1N=Nc1ccc(O)cc1 do in these assays?
Mtb FBA inh: -13.8; CCHFV vOTU inh: -7.7; GDH-TPI counter: -0.8; SARS 3CLpro inh: -1.9; RecA intein inh: 52.2*; VHR inh abs: 15.1; GFP chromo cs: 1.98*

Results for CCCN1C(=O)C(NC(C)=O)c2ccccc21 (stereo unspecified) ?
Mtb FBA inh: 2.1; CCHFV vOTU inh: 12.2; GDH-TPI counter: 6.2; SARS 3CLpro inh: -2.4; RecA intein inh: -1.2; VHR inh abs: -18.0

Results for CN1CCN(Cc2cc(=O)oc3ccc(Cl)cc23)CC1 ?
Mtb FBA inh: 2.6; CCHFV vOTU inh: -2.9; GDH-TPI counter: 11.7; SARS 3CLpro inh: -2.6; RecA intein inh: 48.0*; VHR inh abs: 18.7; GFP chromo cs: >38

How did COC(=O)C1=NN(C(C)=O)C2(CC(=O)N(c3cc(C)cc(C)c3)C2=O)C1 (stereo unspecified) do in these assays?
Mtb FBA inh: 2.2; CCHFV vOTU inh: -2.2; GDH-TPI counter: -1.1; SARS 3CLpro inh: 3.4; RecA intein inh: 30.2*; VHR inh abs: 2.1; GFP chromo cs: >38

What do the screens show for `CC(C)(C)c1cc[n+](C2=C([O-])c3ccccc3C(=O)/C2=N\S(=O)(=O)c2ccccc2)cc1`?
Mtb FBA inh: -1.0; CCHFV vOTU inh: 8.7; GDH-TPI counter: -7.4; SARS 3CLpro inh: 1.5; RecA intein inh: 50.0*; VHR inh abs: -10.8; GFP chromo cs: 16.5*

Results for COc1ccc(C2=NN(Cc3ccccc3)C3C(=O)NC(=O)C23)cc1 (stereo unspecified) ?
Mtb FBA inh: -6.2; CCHFV vOTU inh: 12.6; GDH-TPI counter: 1.2; SARS 3CLpro inh: 3.3; RecA intein inh: 2.1; VHR inh abs: 11.8
